PubChem BioAssay AID1159580 (chemical genetic matrix, 2015)
Where “and” joins values, the source holds several entries; their conditions need not be identical. Equal values may be shown once. Hit rate of the full screen: of about 5,500 compounds, about 2,000 (36%) were called active. Another 18% or so got no clear call; they are omitted. Cut-off read from the data, not from the text of the source: active = normalized growth mostly below about 0.91 (no sharp cut-off); inconclusive = no clear call, values can overlap the other calls; inactive = mostly above about 0.92. This is one part of the list.

Assay: chemical genetic growth profiling, strain panel (AID 1159580);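 note: tested at 20 µM; growth read once vehicle control cultures reached saturation at 30 °C; 1 = growth at the plate median or of vehicle wells; lower values mean less growth of the strain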
Settings: growth OD

Measured: normalized growth

NC(=O)c1cnccn1
inactive: S. cerevisiae deletion strains, locus YJR075W, strain HOC1, hits give low values 1.03 | S. cerevisiae deletion strains, locus YKL009W, strain mrt4, hits give low values 1.02 | S. cerevisiae deletion strains, locus YKL068W, hits give low values 1 | S. cerevisiae deletion strains, locus YKL085W, strain MDH1 (second series), hits give low values 1.01 | S. cerevisiae deletion strains, locus YKL085W, strain MDH1, hits give low values 1.01 | S. cerevisiae deletion strains, locus YKL160W, strain elf1, hits give low values 0.967 | S. cerevisiae deletion strains, locus YKL190W, strain CNB1, hits give low values 1.01 | S. cerevisiae deletion strains, locus YKR001C, strain vps1, hits give low values 0.999 | S. cerevisiae deletion strains, locus YKR026C, strain gcn3, hits give low values 0.992 | S. cerevisiae deletion strains, locus YKR091W, strain srl3, hits give low values 0.99 | S. cerevisiae deletion strains, locus YLL001W, strain dnm1, hits give low values 0.955 | S. cerevisiae deletion strains, locus YLL026W, hits give low values 0.979 | S. cerevisiae deletion strains, locus YLL041C, strain sdh2, hits give low values 0.993 | S. cerevisiae deletion strains, locus YLR027C, strain aat2, hits give low values 0.976 | S. cerevisiae deletion strains, locus YLR039C, strain RIC1, hits give low values 1.05 | S. cerevisiae deletion strains, locus YLR058C, strain SHM2, hits give low values 1 | S. cerevisiae deletion strains, locus YLR102C, strain apc9, hits give low values 0.999 | S. cerevisiae deletion strains, locus YLR113W, strain HOG1, hits give low values 0.99 | S. cerevisiae deletion strains, locus YLR221C, strain rsa3, hits give low values 1.01 | S. cerevisiae deletion strains, locus YLR258W, strain gsy2, hits give low values 1.01 | S. cerevisiae deletion strains, locus YLR262C, strain YPT6 (second series), hits give low values 0.965 | S. cerevisiae deletion strains, locus YLR262C, strain YPT6, hits give low values 0.979 | S. cerevisiae deletion strains, locus YLR268W, strain sec22, hits give low values 1.05 | S. cerevisiae deletion strains, locus YLR320W, strain mms22, hits give low values 0.981 | S. cerevisiae deletion strains, locus YLR330W, strain CHS5, hits give low values 1.01 | S. cerevisiae deletion strains, locus YLR342W, strain FKS1 (second series), hits give low values 1.02 | S. cerevisiae deletion strains, locus YLR342W, strain FKS1, hits give low values 0.968 | S. cerevisiae deletion strains, locus YLR357W, strain rsc2, hits give low values 0.967 | S. cerevisiae deletion strains, locus YLR370C, strain arc18, hits give low values 0.999 | S. cerevisiae deletion strains, locus YLR371W, strain rom2, hits give low values 1.01 | S. cerevisiae deletion strains, locus YLR384C, strain iki3, hits give low values 0.977 | S. cerevisiae deletion strains, locus YLR418C, strain cdc73, hits give low values 1 | S. cerevisiae deletion strains, locus YML016C, strain PPZ1, hits give low values 1 | S. cerevisiae deletion strains, locus YML032C, strain rad52, hits give low values 1.02 | S. cerevisiae deletion strains, locus YML120C, strain ndi1, hits give low values 0.98 | S. cerevisiae deletion strains, locus YML124C, strain tub3, hits give low values 0.998 | S. cerevisiae deletion strains, locus YMR058W, strain fet3, hits give low values 0.98 | S. cerevisiae deletion strains, locus YMR078C, strain ctf18, hits give low values 1 | S. cerevisiae deletion strains, locus YMR125W, strain sto1, hits give low values 0.999 | S. cerevisiae deletion strains, locus YMR129W, hits give low values 0.993 | S. cerevisiae deletion strains, locus YMR205C, strain PFK2, hits give low values 0.998 | S. cerevisiae deletion strains, locus YMR223W, strain ubp8, hits give low values 0.985 | S. cerevisiae deletion strains, locus YMR231W, strain pep5, hits give low values 0.982 | S. cerevisiae deletion strains, locus YMR307W, strain GAS1, hits give low values 1.01 | S. cerevisiae deletion strains, locus YNL067W, strain RPL9B, hits give low values 1 | S. cerevisiae deletion strains, locus YNL071W, strain lat1, hits give low values 1.01 | S. cerevisiae deletion strains, locus YNL128W, strain TEP1, hits give low values 1.02 | S. cerevisiae deletion strains, locus YNL153C, strain GIM3, hits give low values 1 | S. cerevisiae deletion strains, locus YNL175C, strain NOP13, hits give low values 1 | S. cerevisiae deletion strains, locus YNL183C, strain NPR1, hits give low values 0.998 | S. cerevisiae deletion strains, locus YNL197C, strain WHI3, hits give low values 0.995 | S. cerevisiae deletion strains, locus YNL209W, strain ssb2, hits give low values 1 | S. cerevisiae deletion strains, locus YNL224C, strain SQS1, hits give low values 0.991 | S. cerevisiae deletion strains, locus YNL233W, strain BNI4, hits give low values 1.01 | S. cerevisiae deletion strains, locus YNL248C, strain rpa49, hits give low values 1.01 | S. cerevisiae deletion strains, locus YNL250W, strain rad50, hits give low values 0.998 | S. cerevisiae deletion strains, locus YNL271C, strain bni1, hits give low values 1 | S. cerevisiae deletion strains, locus YNL298W, strain CLA4, hits give low values 0.997 | S. cerevisiae deletion strains, locus YNL307C, strain MCK1, hits give low values 1.01 | S. cerevisiae deletion strains, locus YNL322C, strain KRE1 (second series), hits give low values 0.984 | S. cerevisiae deletion strains, locus YNR049C, strain mso1, hits give low values 0.998 | S. cerevisiae deletion strains, locus YNR052C, strain pop2, hits give low values 0.99 | S. cerevisiae deletion strains, locus YOL006C, strain TOP1, hits give low values 0.999 | S. cerevisiae deletion strains, locus YOL012C, strain htz1 1.57 | S. cerevisiae deletion strains, locus YOL147C, strain pex11, hits give low values 1 | S. cerevisiae deletion strains, locus YOR001W, strain rrp6, hits give low values 0.983 | S. cerevisiae deletion strains, locus YOR061W, strain CKA2, hits give low values 1 | S. cerevisiae deletion strains, locus YOR069W, strain VPS5, hits give low values 1.01 | S. cerevisiae deletion strains, locus YOR070C, strain gyp1, hits give low values 1 | S. cerevisiae deletion strains, locus YOR080W, strain dia2, hits give low values 0.978 | S. cerevisiae deletion strains, locus YOR083W, strain WHI5 (second series), hits give low values 1.02 | S. cerevisiae deletion strains, locus YOR083W, strain WHI5, hits give low values 0.955 | S. cerevisiae deletion strains, locus YOR106W, strain vam3, hits give low values 0.992 | S. cerevisiae deletion strains, locus YOR136W, strain idh2, hits give low values 0.988 | S. cerevisiae deletion strains, locus YOR144C, strain elg1, hits give low values 1 | S. cerevisiae deletion strains, locus YOR184W, strain ser1, hits give low values 1 | S. cerevisiae deletion strains, locus YOR231W, strain MKK1, hits give low values 1 | S. cerevisiae deletion strains, locus YOR265W, strain rbl2, hits give low values 0.985 | S. cerevisiae deletion strains, locus YOR270C, strain vph1, hits give low values 1.02 | S. cerevisiae deletion strains, locus YOR290C, strain snf2, hits give low values 1.02 | S. cerevisiae deletion strains, locus YOR316C, strain cot1, hits give low values 1.01 | S. cerevisiae deletion strains, locus YPL051W, strain arl3, hits give low values 0.993 | S. cerevisiae deletion strains, locus YPL055C, strain LGE1, hits give low values 0.976 and 0.968 | S. cerevisiae deletion strains, locus YPL078C, strain atp4, hits give low values 0.957 | S. cerevisiae deletion strains, locus YPL106C, strain sse1, hits give low values 0.97 | S. cerevisiae deletion strains, locus YPL240C, strain hsp82, hits give low values 0.979 | S. cerevisiae deletion strains, locus YPL241C, strain CIN2, hits give low values 1.01 | S. cerevisiae deletion strains, locus YPL256C, strain CLN2, hits give low values 1.02 | S. cerevisiae deletion strains, locus YPR119W, strain clb2, hits give low values 1.01 | S. cerevisiae deletion strains, locus YPR141C, strain kar3, hits give low values 0.993 | S. cerevisiae deletion strains, locus YPR163C, strain tif3, hits give low values 1.01 | S. cerevisiae deletion strains, locus YPR167C, strain met16, hits give low values 1.01 | S. cerevisiae deletion strains, strain wtn01, hits give low values 1 | S. cerevisiae strains, strain wild type, hits give low values 1.01
